From PubChem BioAssay (NCI)
Compounds without any hit were thinned out: in the full panel of roughly 79,000, 15% have a hit. Values without a mark were called inactive. The source made the active and inactive calls. Cut-off read from the data, not from the text of the source: active = growth inhibition above about 70%; inactive = the rest.

Experiment: NCI Yeast Anticancer Drug Screen. Data for the sgs1 mgt1 strain (AID 161);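 note: 0% = growth of cultures given vehicle only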
Settings: S. cerevisiae sgs1 mgt1 strain, at 5.0 µM (retest, dose inferred, filed as 0.5), active compounds read high
In short: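 Genetically altered yeast, compound exposure, growth inhibition relative to vehicle.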

Compound	growth inhibition
CC(CN(C)C)C(=O)/C=C/c1c(Cl)cccc1Cl (stereo not given)	11%
COc1ccc(C(=O)c2cc(Br)ccc2O)cc1	-1%
COc1cccc(OC)c1C(=O)/C=C/c1ccccc1	1%
S=C(Nc1ccc(Cl)c(Cl)c1)SC1CCCCC1	11%
Cc1sc(N=Nc2c(O)[nH]c3ccccc23)nc1-c1ccccc1	17%
O=C(NC(c1ccccc1)N1CCOCC1)c1ccccc1 (stereo not given)	0%
Cc1nc2ccc3c(ccc4nc(C)c(N=Nc5ccc(C(=N)N)cc5)c(O)c43)c2c(O)c1N=Nc1ccc(C(=N)N)cc1	-1%
CN(C)CCNC(=O)C(c1ccccc1)c1ccccc1	6%
CCOc1ccc(C(=O)CCN2CCOCC2)cc1	20%
O=S(Nc1ccccc1Br)c1ccccc1 (stereo not given)	-3%
CSC(=S)N/N=C(\C)c1ccc[nH]1	13%
Cc1ccc(Cl)cc1NN	2%
C[C@]12CC[C@H](O)C[C@@H]1CC[C@@H]1[C@@H]2CC[C@]2(C)[C@@H](c3cc(C(F)(F)F)n[nH]3)CC[C@@H]12	10%
CCCOC(=O)C(S)C(S)C(=O)OCCC (stereo not given)	-16%
CCC(C)(C)c1cc(Br)c(NS(=O)(=O)c2ccc(NC(C)=O)cc2)c(Br)c1	-9%
Cn1c2c(c3nc(N)nc(N)c3c1=O)CCc1ccccc1-2	8%
Cc1ccc(C(O)CCN2CCOCC2)c(C)c1 (stereo not given)	44%
COC(=O)CCCC(=O)NC1=C(Nc2ccccc2)C(=O)c2ccccc2C1=O	22%
Oc1cc(Br)cc2cccnc12	98% (active)
COC(=O)Cc1cn[nH]c1C(=O)OC	-65%

Compound	growth inhibition
O=C1CCCCCCC2=C1C(Sc1ccccc1)CC2 (stereo not given)	-16%
CC/C(=C1\C=CC(=O)S1)C(CC)c1ccc(OC(C)=O)cc1 (stereo not given)	-7%
COc1ccc(C2=C(Cl)C(=O)N(c3ccc(C)cc3)C(=O)C2(Cl)Cl)cc1	24%
CN(C)C1C[C@@H](O[Si](C)(C)C(C)(C)C)C=C1S(=O)(=O)c1ccccc1 (stereo not given in full)	-18%
NC(=O)C(=O)N/N=C/c1ccc([N+](=O)[O-])o1	2%
O=C(O)C1CCC(CC2CC3CCC2C3)CC1 (stereo not given)	-58%
CCCCCCCCCCCCOCC[N+](CCO)(CCO)Cc1ccccc1	99% (active)
Cc1cc(C)cc([C@H](C)N=Cc2cc(Br)ccc2O)c1	-1%
C=CC1(c2ccc(OC)cc2)OCCCO1	-16%
CC(C)CCOC(=O)c1ccc(O)cc1.[Zn+2]	3%
C/C=C/C=C\C1OC(O)([C@H](CC)C(=O)NC/C=C/C=C(\C)[C@H](OC)C(C)C2OC(\C=C/C=C/C=C(\C)C(=O)c3c(O)ccn(C)c3=O)[C@H](O)[C@@H]2O)C(O)C(O)C1(C)C (stereo not given in full)	-13%
O=c1cccccc1[O-].O=c1cccccc1[O-].O=c1cccccc1[O-].[Dy+3]	14%
CCCC(=O)Oc1ccc(-c2ccc(Br)cc2)cc1	3%
Oc1c(Cl)c(Cl)c(O)c2c1CCCC2	69%
Clc1nc(Cl)nc(N2CCCc3ccccc32)n1	-19%
CC[C@H]1CN2CCc3cc(OC)c(OC)cc3[C@@H]2C[C@@H]1C[C@H]1NCCc2cc(OC)c(OC)cc21	1%
S=C(NCCc1ccccc1)N/N=C/c1ccc(Cl)cc1	54%
O=C(O)Cc1ccc2c(c1O)C(=O)c1ccccc1C2=O	1%
CC1CCN(C(=S)NNC(C)c2cc3ccccc3cn2)CC1 (stereo not given)	80% (active)
Cc1c[nH]c(C(=O)O)c1-c1ccc2c(-c3ccccc3)nc3ccccc3n12	10%

Same assay, conditions: S. cerevisiae sgs1 mgt1 strain, at 50.0 µM (retest, dose inferred, filed as 5.0), active compounds read high

Compound	growth inhibition
CC(CN(C)C)C(=O)/C=C/c1c(Cl)cccc1Cl (stereo not given)	94% (active)
COc1ccc(C(=O)c2cc(Br)ccc2O)cc1	18%
COc1cccc(OC)c1C(=O)/C=C/c1ccccc1	62%
S=C(Nc1ccc(Cl)c(Cl)c1)SC1CCCCC1	98% (active)
Cc1sc(N=Nc2c(O)[nH]c3ccccc23)nc1-c1ccccc1	30%
O=C(NC(c1ccccc1)N1CCOCC1)c1ccccc1 (stereo not given)	-3%
Cc1nc2ccc3c(ccc4nc(C)c(N=Nc5ccc(C(=N)N)cc5)c(O)c43)c2c(O)c1N=Nc1ccc(C(=N)N)cc1	70% (active)
CN(C)CCNC(=O)C(c1ccccc1)c1ccccc1	-25%
CCOc1ccc(C(=O)CCN2CCOCC2)cc1	53%
O=S(Nc1ccccc1Br)c1ccccc1 (stereo not given)	21%
CSC(=S)N/N=C(\C)c1ccc[nH]1	96% (active)
Cc1ccc(Cl)cc1NN	89% (active)
C[C@]12CC[C@H](O)C[C@@H]1CC[C@@H]1[C@@H]2CC[C@]2(C)[C@@H](c3cc(C(F)(F)F)n[nH]3)CC[C@@H]12	90% (active)
CCCOC(=O)C(S)C(S)C(=O)OCCC (stereo not given)	53%
CCC(C)(C)c1cc(Br)c(NS(=O)(=O)c2ccc(NC(C)=O)cc2)c(Br)c1	35%
Cn1c2c(c3nc(N)nc(N)c3c1=O)CCc1ccccc1-2	39%
Cc1ccc(C(O)CCN2CCOCC2)c(C)c1 (stereo not given)	68%
COC(=O)CCCC(=O)NC1=C(Nc2ccccc2)C(=O)c2ccccc2C1=O	50%
Oc1cc(Br)cc2cccnc12	99% (active)
COC(=O)Cc1cn[nH]c1C(=O)OC	-48%

Compound	growth inhibition
O=C1CCCCCCC2=C1C(Sc1ccccc1)CC2 (stereo not given)	35%
CC/C(=C1\C=CC(=O)S1)C(CC)c1ccc(OC(C)=O)cc1 (stereo not given)	98% (active)
COc1ccc(C2=C(Cl)C(=O)N(c3ccc(C)cc3)C(=O)C2(Cl)Cl)cc1	83% (active)
CN(C)C1C[C@@H](O[Si](C)(C)C(C)(C)C)C=C1S(=O)(=O)c1ccccc1 (stereo not given in full)	100% (active)
NC(=O)C(=O)N/N=C/c1ccc([N+](=O)[O-])o1	42%
O=C(O)C1CCC(CC2CC3CCC2C3)CC1 (stereo not given)	85% (active)
CCCCCCCCCCCCOCC[N+](CCO)(CCO)Cc1ccccc1	99% (active)
Cc1cc(C)cc([C@H](C)N=Cc2cc(Br)ccc2O)c1	87% (active)
C=CC1(c2ccc(OC)cc2)OCCCO1	99% (active)
CC(C)CCOC(=O)c1ccc(O)cc1.[Zn+2]	29%
C/C=C/C=C\C1OC(O)([C@H](CC)C(=O)NC/C=C/C=C(\C)[C@H](OC)C(C)C2OC(\C=C/C=C/C=C(\C)C(=O)c3c(O)ccn(C)c3=O)[C@H](O)[C@@H]2O)C(O)C(O)C1(C)C (stereo not given in full)	34%
O=c1cccccc1[O-].O=c1cccccc1[O-].O=c1cccccc1[O-].[Dy+3]	14%
CCCC(=O)Oc1ccc(-c2ccc(Br)cc2)cc1	88% (active)
Oc1c(Cl)c(Cl)c(O)c2c1CCCC2	99% (active)
Clc1nc(Cl)nc(N2CCCc3ccccc32)n1	67%
CC[C@H]1CN2CCc3cc(OC)c(OC)cc3[C@@H]2C[C@@H]1C[C@H]1NCCc2cc(OC)c(OC)cc21	3%
S=C(NCCc1ccccc1)N/N=C/c1ccc(Cl)cc1	61%
O=C(O)Cc1ccc2c(c1O)C(=O)c1ccccc1C2=O	28%
CC1CCN(C(=S)NNC(C)c2cc3ccccc3cn2)CC1 (stereo not given)	97% (active)
Cc1c[nH]c(C(=O)O)c1-c1ccc2c(-c3ccccc3)nc3ccccc3n12	99% (active)
